Results filed as inconclusive are left out. The source made the active and inactive calls. Calls come from the whole dose curve; as a rule, active = well fitted cell-killing curve with a large enough effect; inconclusive = small, poorly fitted or top-dose-only effect, or effect the other way; inactive = flat fitted curve, though single readings scatter.
Assays:
Assay in all cases: Primary qHTS to identify gynecologic anti-cancer compounds using libraries of approved drugs and bioactive compounds (AID 1345084); note: nearly all actives have a fitted effect of over 55% in size
Conditions in all cases: Gynecologic cancer cell panel viability, ATPlite luminescence, 48 h; series mostly up to 57.5 µM
[1] = test system: SKOV3
In short: (§1)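 48 h compound exposure at 37 C, 5% CO2; five-point qHTS. ATPlite luminescence readout of cell ATP.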

[2] = test system: Tov-21-G
In short: as §1

[3] = test system: Tov112D
In short: as §1

Measured: Potency

COc1ccc2c(c1)O[C@H](O[C@@H]1O[C@H](CO)[C@@H](O)[C@H](O)[C@H]1O)C(=O)N2
inactive: all assays above

C[C@@H]1CC[C@]2(C(=O)O)CC[C@]3(C)C(=CCC4[C@]5(C)C(CC[C@]43C)C(C)(C)[C@@H](O)[C@H](O)[C@@H]5O)C2[C@]1(C)O (stereo partly drawn)
inactive: all assays above

O=C(CCO[C@@H]1O[C@H](CO)[C@@H](O)[C@H](O)[C@H]1O)c1ccc(O)cc1
inactive: all assays above

CC1(C)CC2C(C1)C1(C)CCC13OC3(CO)C2O (stereo not drawn)
inactive: all assays above

COc1ccc(/C=C/C(=O)O[C@@H]2[C@@H](O)[C@H](C)O[C@@H](OC3C4C=COC(O[C@@H]5O[C@H](CO)[C@@H](O)[C@H](O)[C@H]5O)C4C4(CO)OC34)[C@@H]2O)cc1OC (stereo partly drawn)
inactive: all assays above

C=C(C)C(=O)O[C@H]1C[C@@](C)(OC(C)=O)[C@@]2(O)CC[C@@](C)(O)[C@H](OC(C)=O)[C@@]23OC(=O)C(COC)=C13
inactive: all assays above

CC(C)(O)c1ccc2c(c1)C(O)CC1C(C)(C(=O)O)CCCC21C (stereo not drawn)
inactive: all assays above

Cc1cn2c(N)c(Cl)cc(C(=O)NCC3CCN(CC(C)C)CC3)c2n1
inactive: all assays above

C=C1CC2C3(C)C(O)CC(=O)C(C)(C)C3C(OC(C)=O)C(OC(C)=O)C2(C)C2C(=O)OC(C)(C(=O)OC)C(=O)C12C (stereo not drawn)
inactive: all assays above

CC(=C/C(=O)O)/C=C/[C@]1(O)[C@@]2(C)CO[C@]1(C)C[C@H](O[C@@H]1O[C@H](CO)[C@@H](O)[C@H](O)[C@H]1O)C2
inactive: all assays above

O=C(O)c1ccc(CCCc2ccc(OCCc3ccc(F)cc3)cc2)o1
inactive: all assays above
